SMILES strings stand for the structures. Records with an inconclusive call do not appear. Activity calls are given as the source filed them. Unless noted, calls follow the shape of the dose curve; as a rule, active = well fitted curve in the direction sought with a large enough effect in the repeat runs; inconclusive = weak or mixed curves; inactive = no such curve, though single readings can be large; an effect the other way counts as inactive or inconclusive.

The nature of test [1]: qHTS assay to identify small molecule antagonists of the glucocorticoid receptor (GR) signaling pathway - cell viability counter screen (AID 720693). Also: nearly all actives have a fitted effect of over 55% in size. A general note: Quantitative high-throughput screening tests each substance at several concentrations.
The nature of test [2]: qHTS assay for identifying genotoxic compounds that show differential cytotoxicity against isogenic chicken DT40 cell lines with known DNA damage response pathways - Rev3 mutant cell line (AID 743014). Also: nearly all actives have a fitted effect of over 55% in size. Also: potency is read from the fitted curve at half-maximal effect.
Test [3] in a line: qHTS assay for identifying genotoxic compounds that show differential cytotoxicity against isogenic chicken DT40 cell lines with known DNA damage response pathways - Rad54/Ku70 mutant cell line (AID 743015). Also: nearly all actives have a fitted effect of over 60% in size. Also: potency is read from the fitted curve at half-maximal effect.
In test [4] the target is Androgen receptor (Homo sapiens) (UniProt P10275). As to the kind of experiment: qHTS assay to identify small molecule antagonists of the androgen receptor (AR) signaling pathway (AID 743035; active = well fitted inhibition curve with a large enough effect in the signal ratio in the repeat runs, not every such curve was filed as active; the % refers to the signal ratio; also: potency is read from the fitted curve at half-maximal effect). The method, boiled down:
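Quantitative HTS of the Tox21 10K library used HEK293 AR-UAS-bla cells stimulated with R1881 alongside compound for 16 h at 37C, followed by beta-lactamase FRET detection (LiveBLAzer B/G, 2 h, RT).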

Test [5] shares this target. In words: qHTS assay to identify small molecule agonists of the androgen receptor (AR) signaling pathway using the MDA cell line (AID 743040; also: nearly all actives have a fitted effect of over 20% in size). In outline: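 Stable MMTV-luciferase reporter in MDA-kb2 cells; note the promoter carries GR as well as AR response elements. 16 h compound treatment, 37C, 0% CO2; ONE-Glo luminescence endpoint.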
Test [6] can be described thus: qHTS assay to identify small molecule antagonists of the androgen receptor (AR) signaling pathway using the MDA cell line - cell viability counter screen (AID 743041; also: nearly all actives have a fitted effect of over 45% in size). In outline: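 Using the breast carcinoma line MDA-kb2 AR-luc, test chemicals were co-incubated with R1881 for 16 h; CellTiter-Fluor reagent, added at 15.5 h, provided a fluorescence measure of live cells.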

Test [7] addresses Androgen receptor (Homo sapiens) (UniProt P10275). In words: qHTS assay to identify small molecule antagonists of the androgen receptor (AR) signaling pathway using the MDA cell line (AID 743042; also: nearly all actives have a fitted effect of over 55% in size). The method, boiled down:
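Antagonist mode: compounds plus R1881 agonist added to MDA-kb2 AR-luc cells, incubated 16 h at 37C. Luciferase reporter luminescence quantified, with multiplexed CellTiter-Fluor readout for cell viability.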

Test [8] can be described thus: qHTS assay to identify small molecule antagonists of the thyroid receptor (TR) signaling pathway - cell viability counter screen (AID 743064). Also: nearly all actives have a fitted effect of over 50% in size. Also: potency is read from the fitted curve at half-maximal effect. The method, boiled down: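 Fluorescence from CellTiter-Fluor, added after 23.5 h exposure at 37 °C, reported viability of GH3.TRE-Luc cells co-treated with compound and 1 nM T3. Measured in the same wells as the luciferase TR readout.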

A short description of test [9]: qHTS assay to identify small molecule antagonists of the androgen receptor (AR) signaling pathway - cell viability counter screen (AID 743033; also: nearly all actives have a fitted effect of over 45% in size).
Test [10] in a line: qHTS assay for identifying genotoxic compounds that show differential cytotoxicity against isogenic chicken DT40 cell lines with known DNA damage response pathways - wild type cell line (AID 743012). Also: nearly all actives have a fitted effect of over 60% in size. Also: potency is read from the fitted curve at half-maximal effect. In outline:
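Luminescent ATP viability signal (CellTiter-Glo, 30 min RT) recorded after wild type DT40 cells were incubated with compounds for 40 h at 37 C/5% CO2.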

Sequence of Androgen receptor (Homo sapiens) (P10275 whole entry, looked up): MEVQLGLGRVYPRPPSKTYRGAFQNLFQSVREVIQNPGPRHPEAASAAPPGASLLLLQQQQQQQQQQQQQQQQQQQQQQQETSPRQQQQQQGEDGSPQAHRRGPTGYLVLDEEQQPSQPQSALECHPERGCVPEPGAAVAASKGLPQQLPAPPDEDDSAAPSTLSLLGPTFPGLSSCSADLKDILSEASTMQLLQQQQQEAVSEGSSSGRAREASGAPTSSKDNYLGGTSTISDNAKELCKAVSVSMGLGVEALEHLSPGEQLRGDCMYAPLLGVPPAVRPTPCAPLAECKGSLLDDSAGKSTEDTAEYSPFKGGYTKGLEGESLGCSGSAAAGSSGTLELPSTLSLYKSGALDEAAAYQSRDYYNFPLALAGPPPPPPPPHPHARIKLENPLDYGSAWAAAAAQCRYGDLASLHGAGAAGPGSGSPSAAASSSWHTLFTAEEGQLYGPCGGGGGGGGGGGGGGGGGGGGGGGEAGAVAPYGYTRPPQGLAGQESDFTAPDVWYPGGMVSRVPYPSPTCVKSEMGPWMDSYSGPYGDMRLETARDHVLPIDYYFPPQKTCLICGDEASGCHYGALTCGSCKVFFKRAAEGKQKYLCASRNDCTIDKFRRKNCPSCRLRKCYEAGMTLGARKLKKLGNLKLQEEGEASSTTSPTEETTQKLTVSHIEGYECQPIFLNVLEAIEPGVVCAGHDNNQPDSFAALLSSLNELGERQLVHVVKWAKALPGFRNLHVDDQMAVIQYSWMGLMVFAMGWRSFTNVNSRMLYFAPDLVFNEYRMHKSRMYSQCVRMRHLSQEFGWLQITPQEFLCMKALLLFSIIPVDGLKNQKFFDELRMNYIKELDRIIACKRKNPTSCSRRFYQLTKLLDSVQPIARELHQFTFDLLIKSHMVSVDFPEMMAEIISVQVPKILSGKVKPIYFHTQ

Take `COc1cc(OC)nc(Oc2cccc(Oc3nc(OC)cc(OC)n3)c2C(=O)O)n1`: the Potency entry in test [1], in test [2], in [3], in test [4], in test [5] and in [6] was “inactive” each time. The Potency entry in test [8] was “inactive”. Besides, the outcome in test [7] was inactive.

Turning to `CNC(=O)Oc1ccc(N(C)C)c(C)c1`, the Potency entry in test [1] and in test [8] was “inactive” each time. The Potency in test [2] is 34.4 µM (active); in test [3], 68.6 µM (active).

For `CCCSP(=O)(OCC)Oc1ccc(Br)cc1Cl` (configuration not stated), the Potency result in [1], in [9], in test [6] and in [8] was “inactive” in each case. Also, in test [2], the Potency was 33.3 µM (active).

On to `CCc1cc2c(s1)-n1c(C)nnc1CN=C2c1ccccc1Cl`, for which the Potency result in [1], in test [2], in [9], in test [6] and in [8] was “inactive” each time.

`CCN(CC)c1nc(C)cc(OP(=S)(OC)OC)n1`: the Potency result in test [1], in [9] and in test [6] was “inactive” in each case. Also, the Potency in test [2] was 48.6 µM (active).

For `CC(COc1ccc(Oc2ccccc2)cc1)Oc1ccccn1` (configuration not stated), the Potency result in test [1], in test [9], in [5], in test [6] and in test [8] was “inactive” in each case. Also, the Potency in test [3] was 61.1 µM (active). Moreover, the call in test [7] was inactive.

For `CC(=O)CCc1ccc2c(c1)OCO2`, the Potency result in test [1], in [2], in [9], in [6] and in test [8] was “inactive” in each case.

On to `CCOP(=S)(OCC)Oc1nc(Cl)n(C(C)C)n1`, for which the Potency entry in [1], in [9], in [6] and in test [8] was “inactive” throughout. Moreover, in [2], the Potency is 68.6 µM (active).

For the compound `CC1(C)CON(Cc2ccccc2Cl)C1=O`, the Potency result in test [1], in test [6] and in test [8] was “inactive” in each case. For the same compound, the Potency in test [2] is 68.6 µM (active).

Turning to `O=[N+]([O-])c1ccc(CBr)cc1`, the Potency entry in test [1], in test [2], in test [9], in test [6] and in test [8] was “inactive” each time.

Consider `COC(=O)c1c(C(F)F)nc(C(F)(F)F)c(C2=NCCS2)c1CC(C)C`, for which the Potency entry in test [1], in test [4], in [5] and in test [6] was “inactive” each time. In addition, the Potency in [2] and in [3] was 61.1 µM (active) throughout. Also, the outcome in [7] was inactive.

Turning to `ClCC(Cl)(Cl)Cl`, the Potency entry in test [1], in test [2], in test [3], in [9], in [6] and in test [8] was “inactive” in each case.

Turning to `CN(N=O)C(N)=O`, the Potency entry in test [1], in [2], in test [3], in test [9], in test [6] and in test [8] was “inactive” in each case.

Consider `O=C(CCCN1CCC(n2c(=O)[nH]c3ccccc32)CC1)c1ccc(F)cc1`, for which the Potency entry in [1], in [9], in [4], in test [5], in test [6] and in test [8] was “inactive” in each case. Further, the outcome in test [7] was inactive.

As for `COC(=O)c1ccccc1S(=O)(=O)NC(=O)N(C)c1nc(C)nc(OC)n1`, the Potency result in test [1], in test [3], in test [6] and in test [8] was “inactive” in each case.

With `CCC(C)(C)c1cc(-n2nc3ccccc3n2)c(O)c(C(C)(C)CC)c1`, the Potency entry in test [2], in test [3], in test [4], in test [5], in test [6] and in test [8] was “inactive” each time. Moreover, in test [7], the result was inactive.

On to `CCC(Cl)[N+](=O)[O-]` (configuration not stated), for which the Potency result in test [1], in [3], in test [9], in [6] and in test [8] was “inactive” in each case.

With `COP(=S)(OC)Oc1c(Cl)cc(C)cc1Cl`, the Potency entry in test [1], in [6] and in test [8] was “inactive” throughout.

For the compound `[Cl][Sn]([Cl])([Cl])[Cl]`, the Potency result in [10], in test [2], in test [6] and in test [8] was “inactive” each time.

With `ClC(Cl)Br`, the Potency result in test [10], in test [2], in test [3], in test [9], in test [6] and in [8] was “inactive” each time.

`O=NN1CCCCC1`: the Potency result in [10], in test [2], in test [3], in test [4], in [5] and in test [6] was “inactive” each time. Also, the Potency entry in [8] was “inactive”. The call in test [7] was inactive.

Consider `CC1CCCCC1NC(=O)Nc1ccccc1` (configuration not stated), for which the Potency result in test [1], in test [9], in test [6] and in test [8] was “inactive” in each case.

On to `CC1(C(=O)Nc2ccc(O)c(Cl)c2Cl)CCCCC1`, for which the Potency was 68.6 µM (active) in test [10] and 61.1 µM (active) in [3]. The Potency result in test [9] and in test [6] was “inactive” in each case.

Consider `Clc1cccc(N2CCNCC2)c1`, for which the Potency result in test [1], in test [9], in [6] and in test [8] was “inactive” each time.

Take `O=C1c2ccccc2C(=O)c2ccccc21`: the Potency result in test [1], in test [3], in [9] and in [8] was “inactive” in each case.

For the compound `C1CCC(C2CCCCC2)CC1`, the Potency entry in test [1] and in [8] was “inactive” each time. In test [3], the Potency is 54.5 µM (active).

`COc1cc(C[C@@H](C)N)c(OC)cc1C`: the Potency entry in test [1], in [3] and in [6] was “inactive” each time.

With `Nc1n[nH]c(N)n1`, the Potency result in test [1], in test [9], in [6] and in test [8] was “inactive” throughout.

As for `C=CCC1=C(C)[C@@H](OC(=O)[C@@H]2[C@@H](C=C(C)C)C2(C)C)CC1=O`, the Potency in [3] was 15.4 µM (active); in test [8] it was 61.1 µM (active). Further, the Potency result in [9] was “inactive”.

With `N#CCCC#N`, the Potency result in test [10], in [3], in [9] and in test [6] was “inactive” throughout.

Consider `O=S(=O)(O)C(F)(F)C(F)(F)C(F)(F)C(F)(F)C(F)(F)C(F)(F)F`, for which the Potency result in [1], in test [3], in test [9], in [6] and in test [8] was “inactive” in each case.

As to `O=[N+]([O-])c1cccc2cccnc12`, the Potency entry in test [1], in test [6] and in [8] was “inactive” throughout.

With `CC(CCc1ccccc1)NC(C)C(O)c1ccc(O)cc1` (configuration not stated), the Potency entry in [1], in test [3] and in [6] was “inactive” each time. Besides, the Potency in [8] was 16.8 µM (active).

For `CC(Oc1ccc(Oc2ncc(C(F)(F)F)cc2Cl)cc1)C(=O)O` (configuration not stated), the values for the Potency in [2] and in [3] were 68.6 µM (active) and 61.1 µM (active), respectively. Besides, the Potency result in test [5] and in test [8] was “inactive” in each case.

Take `CCCSC(=O)Cl`: the Potency result in test [1], in [9], in test [6] and in test [8] was “inactive” each time.

For the compound `c1coc(-c2nc3ccccc3[nH]2)c1`, the figures for the Potency in test [10], in test [2] and in test [3] were 54.5 µM (active), 24.3 µM (active) and 54.5 µM (active), respectively. For the same compound, the Potency result in test [6] and in test [8] was “inactive” throughout.

`Cc1nnc2n1-c1sc(CCC(=O)N3CCOCC3)cc1C(c1ccccc1Cl)=NC2`: the Potency entry in test [1], in test [3], in test [9], in test [6] and in test [8] was “inactive” in each case.

In the case of `COP(=S)(OC)Oc1ccc(S(N)(=O)=O)cc1`, the Potency result in [1], in test [3], in [9], in [6] and in test [8] was “inactive” in each case.

Regarding `COC(=O)C1=CCCN(C)C1`, the Potency entry in [10], in [9], in test [6] and in [8] was “inactive” each time.

Turning to `CC(C=O)Cc1ccc2c(c1)OCO2` (configuration not stated), the Potency entry in test [10], in test [6] and in test [8] was “inactive” throughout.

Turning to `COc1cc(OC)nc(NC(=O)NS(=O)(=O)c2ncccc2C(=O)N(C)C)n1`, the Potency entry in test [10], in test [2], in [9], in test [6] and in test [8] was “inactive” in each case.

Turning to `CC(=O)[C@H]1CC[C@H]2[C@@H]3CC[C@H]4C[C@H](O)CC[C@]4(C)[C@H]3C(=O)C[C@]12C`, the Potency result in test [1], in [9] and in test [6] was “inactive” in each case.

In the case of `OC(Cn1cncn1)(c1ccc(F)cc1)c1ccccc1F` (configuration not stated), the Potency result in test [1], in test [9], in [6] and in test [8] was “inactive” in each case.

Take `O=CNC(N1CCN(C(NC=O)C(Cl)(Cl)Cl)CC1)C(Cl)(Cl)Cl` (configuration not stated): the Potency entry in test [1], in test [9], in [5], in test [6] and in test [8] was “inactive” in each case. Moreover, in test [4], the Potency was 6.16 µM (active). In [7], the outcome was inactive.

On to `CS(=O)(=O)c1cc(C(F)(F)F)ccc1C(=O)c1cnoc1C1CC1`, for which the Potency result in [1], in [9], in [6] and in test [8] was “inactive” in each case.

In the case of `CCCSP(=S)(OCC)Oc1ccc(Cl)cc1Cl` (configuration not stated), the Potency entry in test [1], in test [9], in test [6] and in test [8] was “inactive” throughout. The Potency in test [3] was 61.1 µM (active).

Regarding `O=C(O)c1cccc(Cl)c1`, the Potency result in test [1], in test [3], in [9], in test [6] and in [8] was “inactive” each time.

With `CN/C(=N\[N+](=O)[O-])NCC1CCOC1` (configuration not stated), the Potency entry in test [1], in test [3], in test [6] and in [8] was “inactive” throughout.

The values above are taken from PubChem BioAssay (Tox21).
